Results on 12 compounds are retold here after PubChem BioAssay.

Assay [1] can be described thus: resazurin metabolic signal in HepG2 cells – cell-based, resazurin fluorescence, 24 h, PK04 Diversity Set, profiling panel (AID 1172). Also: test concentration not given here. Particulars: HepG2 viability, higher = more signal.
Assay [2] in a line: budding yeast growth changes without added modifier – OD600, strain BY4716, 24 h, basal condition, primary screen (AID 1173). Particulars: S. cerevisiae BY4716 growth, OD600, 24 h; higher = more signal, called active from +8 up or from −8 down.
Assay [3] in a line: viability profiling in MM1S myeloma cells – cell-based, resazurin fluorescence, basal, 24 h, PK04 Diversity Set, profiling panel (AID 1174). Also: test concentration not given here. Particulars: higher = more signal, called active from +8 up or from −8 down.
Assay [4] addresses Dihydroorotate dehydrogenase (quinone), mitochondrial (Plasmodium falciparum (isolate 3D7)) (UniProt Q08210). The experiment in a line: inhibition of P. falciparum DHODH – biochemical, C-terminal His tag, absorbance 600 nm, primary screen (AID 1175).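 Also: recombinant parasite enzyme with a five histidine tag at its C terminus; test concentration not given here.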 Particulars: PfDHODH enzyme, DCIP absorbance 600 nm; higher = more signal, called active from +8 up or from −8 down.
A short description of assay [5]: inhibition of PAO1 biofilm formation – strain PAO1, LB-PBS medium, absorbance 600 nm, primary screen (AID 1176). Also: test concentration not given here. Particulars: P. aeruginosa PAO1 growth/biofilm, A600, 12 h; higher = more signal.
Assay [6] can be described thus: growth modulation of vineyard yeast isolate – strain RM11-1a, OD600, basal, 24 h, primary screen (AID 1177).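 Also: cultures grown under basal conditions with no added stressor; test concentration not given here.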 As to conditions: S. cerevisiae RM11-1a growth, OD600, 24 h; higher = more signal, called active from +8 up or from −8 down.
Assay [7] can be described thus: growth of efflux-deficient E. coli DRC39 – strain DRC39, OD650, 24 h, E. coli filamentation inducers, primary screen (AID 1178).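 Also: growth measured as culture turbidity by optical density at 650 nm; test concentration not given here.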 As to conditions: E. coli DRC39 acrAB, higher = more signal, called active from +8 up or from −8 down.
A short description of assay [8]: growth of efflux-deficient E. coli DRC39 – strain DRC39, OD650, 48 h, E. coli filamentation inducers, primary screen (AID 1179).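 Also: screen aims at cell division blockers that make cells filament.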 Particulars: E. coli DRC39 delta-acrAB growth, higher = more signal, called active from +8 up or from −8 down.
Assay [9] in a line: viability profiling in RPMI8226 myeloma cells – cell-based, resazurin fluorescence, basal, 24 h, PK04 Diversity Set, profiling panel (AID 1180).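 Also: RPMI8826 multiple myeloma cell line at 5000 cells per well; test concentration not given here.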 Particulars: higher = more signal.
Assay [10] deals with E3 ubiquitin-protein ligase XIAP (Homo sapiens) (UniProt P98170). The experiment in a line: small molecules binding XIAP protein – biophysical, small-molecule microarray, fluorescence 635 nm, primary screen (AID 1181).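 Also: score merges 667 nm emission and signal to noise over triplicate slides.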 Particulars: higher = more signal.
Chain of E3 ubiquitin-protein ligase XIAP (Homo sapiens) (P98170 whole entry, looked up): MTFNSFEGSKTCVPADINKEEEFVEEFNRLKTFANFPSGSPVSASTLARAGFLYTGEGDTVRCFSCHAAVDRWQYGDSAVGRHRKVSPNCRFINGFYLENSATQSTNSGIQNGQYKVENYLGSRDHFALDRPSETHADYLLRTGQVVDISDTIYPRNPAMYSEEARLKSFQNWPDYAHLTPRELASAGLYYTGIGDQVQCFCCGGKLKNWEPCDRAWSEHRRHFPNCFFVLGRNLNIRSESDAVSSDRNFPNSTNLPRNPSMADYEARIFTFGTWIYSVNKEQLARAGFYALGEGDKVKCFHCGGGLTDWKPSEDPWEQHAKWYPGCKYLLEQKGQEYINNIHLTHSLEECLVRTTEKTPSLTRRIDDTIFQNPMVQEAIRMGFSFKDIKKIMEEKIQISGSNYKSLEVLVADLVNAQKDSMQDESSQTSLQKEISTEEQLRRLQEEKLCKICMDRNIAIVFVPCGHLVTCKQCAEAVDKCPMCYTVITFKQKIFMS

The structures appear in SMILES notation. Activity calls are given as the source filed them. Unless noted, no rule for the calls is given here.

Chain of Dihydroorotate dehydrogenase (quinone), mitochondrial (Plasmodium falciparum (isolate 3D7)) (Q08210 whole entry, looked up): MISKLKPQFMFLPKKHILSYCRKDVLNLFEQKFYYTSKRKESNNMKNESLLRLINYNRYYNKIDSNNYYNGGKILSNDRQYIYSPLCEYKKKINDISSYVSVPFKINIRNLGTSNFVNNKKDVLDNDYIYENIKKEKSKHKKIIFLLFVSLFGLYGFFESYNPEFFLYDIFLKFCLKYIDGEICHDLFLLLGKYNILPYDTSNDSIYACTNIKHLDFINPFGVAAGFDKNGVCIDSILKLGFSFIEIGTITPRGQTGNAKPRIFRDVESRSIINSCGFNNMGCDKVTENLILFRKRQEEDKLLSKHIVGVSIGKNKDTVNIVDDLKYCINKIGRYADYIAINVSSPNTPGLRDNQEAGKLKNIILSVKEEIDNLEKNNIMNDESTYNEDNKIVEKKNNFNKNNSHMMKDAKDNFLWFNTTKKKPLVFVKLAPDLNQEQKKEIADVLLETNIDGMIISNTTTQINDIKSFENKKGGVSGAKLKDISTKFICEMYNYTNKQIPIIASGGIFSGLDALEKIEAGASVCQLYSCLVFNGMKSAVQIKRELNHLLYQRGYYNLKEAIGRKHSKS

For `O=C(NN=C1C[C@@H](O)[C@@H](O)[C@@H]2[C@@H]3C(=O)N(c4cccc(Oc5ccccc5)c4)C(=O)[C@@H]3CC[C@@H]12)OCc1ccccc1`, the z-score is -0.198 in assay [1]; 0.498 (inactive) in assay [2]; 0.243 (inactive) in assay [3]; 0.0942 (inactive) in assay [5]; 0.775 (inactive) in [6]; -0.134 (inactive) in [7]. In addition, the z-score was -0.192 (inactive) in assay [8] and 0.464 in assay [9]. Also, the figures for the composite z-score in assay [4] and in [10] were 0.351 (inactive) and -0.0506, respectively.

With `COc1ccc([Si](C)(C)[C@H]2[C@H](CCO)O[C@@]3(C(=O)N(Cc4cccc(NC(=O)[C@H](C)O)c4)c4ccccc43)[C@@H]2C)cc1`, the z-score in assay [1] is -5.76; in [2] it was -0.321 (inactive); in [3], -9.08 (active); in [5], 1.19 (inactive); in [6], 4.03 (inactive); in assay [7], 1.7 (inactive). The results for the z-score in assay [8] and in assay [9] were 1.14 (inactive) and -6.16, respectively. Also, the composite z-score was 1.35 (inactive) in assay [4] and 0.131 in assay [10].

In the case of `CCOC(=O)[C@H](Cc1ccccc1)NC(=O)CCC1CC(OC(=O)NCc2ccc3c(c2)OCO3)CC2(CCCC(COC(=O)NCC(c3ccccc3)c3ccccc3)O2)O1` (stereo not given in full), the z-score in [1] was 0.56; in assay [2] it was -1.14 (inactive); in [3] it was 0.328 (inactive); in assay [5], 0.405 (inactive); in assay [6], 0.445 (inactive); in assay [7], 0.816 (inactive). Besides, the z-score was 0.381 (inactive) in assay [8] and 0.909 in [9]. In addition, the composite z-score in assay [4] was -0.219 (inactive); in assay [10], -0.0351.

Take `C#CCCCON=C1C[C@@H](O)[C@@H](O)[C@@H]2[C@@H]3C(=O)N(Cc4ccccc4)C(=O)[C@@H]3CC[C@H]12`: the z-score is 1.02 in assay [1]; -1.43 (inactive) in [2]; 0.582 (inactive) in assay [3]; 0.495 (inactive) in [5]; -1.59 (inactive) in assay [6]; -0.039 (inactive) in assay [7]. Moreover, the z-score was -0.923 (inactive) in assay [8] and 0.781 in assay [9]. The composite z-score in assay [4] is -0.794 (inactive); in assay [10], -0.256.

As for `CO[C@@H]1COC(=O)CC=C[C@@H](C)[C@@H]2C=C[C@H](O)[C@@H](COC(=O)CCC[C@H]1C)O2`, the z-score in [1] was 0.696; in [2], -1.19 (inactive); in assay [3] it was 0.492 (inactive); in [5] it was -0.95 (inactive); in assay [6], -0.725 (inactive); in [7], 0.118 (inactive). Moreover, the figures for the z-score in [8] and in assay [9] were -0.195 (inactive) and 0.401, respectively. For the same compound, the composite z-score in assay [4] is -0.24 (inactive); in assay [10] it was -0.12.

As for `C=C(/C(=C/C[C@H](OC(C)=O)c1ccc(OCCO)cc1)c1cnc2ccccc2c1)C(C)C`, the z-score in assay [1] was 1.93; in assay [2], -1.34 (inactive); in assay [3] it was -0.97 (inactive); in [5], -0.092 (inactive); in assay [6], -0.705 (inactive); in [7] it was 0.263 (inactive). Moreover, the z-score in assay [8] is -0.511 (inactive); in assay [9] it was -0.853. The composite z-score is -5.53 (inactive) in assay [4] and 0.102 in assay [10].

Consider `O=C1C[C@@H](O)[C@@H](O)[C@@H]2[C@@H]3C(=O)N(Cc4ccc5c(c4)OCO5)C(=O)[C@@H]3CC[C@@H]12`, for which the z-score in [1] was 0.227; in [2], 0.189 (inactive); in assay [3], -0.0728 (inactive); in [5], -0.131 (inactive); in assay [6] it was 0.258 (inactive); in assay [7] it was 0.0081 (inactive). The z-score in assay [8] was 0.0272 (inactive); in assay [9], -0.707. For the same compound, the composite z-score in [4] was 0.745 (inactive); in assay [10], 0.0908.

With `CC(C)[C@@H](OCc1ccccc1)[C@H](C)C=NO[C@H](C)c1cn([C@H](CO)Cc2ccccc2)nn1`, the z-score in assay [1] was -1.01; in [2], -3.51 (inactive); in [3], -2.02 (inactive); in assay [5], -0.324 (inactive); in assay [6], -2.3 (inactive); in assay [7], -0.0325 (inactive). Besides, the z-score is -0.0205 (inactive) in [8] and -1.67 in assay [9]. The composite z-score in [4] is -0.926 (inactive); in [10] it was -0.0287.

Turning to `O=C1[C@H]2[C@H]3[C@H](O)[C@H](O)CC(=NOC[C@@H](O)COCc4ccco4)[C@@H]3CC[C@H]2C(=O)N1c1ccc(F)cc1F`, the z-score in [1] is 0.883; in [2], -0.374 (inactive); in assay [3], 0.995 (inactive); in assay [5] it was -1.45 (inactive); in assay [6], -0.247 (inactive); in [7] it was 0.0718 (inactive). For the same compound, the results for the z-score in assay [8] and in [9] were 0.264 (inactive) and 1.15, respectively. Moreover, the composite z-score in assay [4] was -0.564 (inactive); in assay [10], -0.37.

With `CC(CCN1CCc2nc(-c3ccccc3)c(-c3ccccc3)cc2C1)=NOC(C)CN1CCCCc2nc(C)c(C)cc21` (stereo not given), the z-score in [1] is -0.0429; in assay [2] it was -2.52 (inactive); in [3], -1.07 (inactive); in assay [5], 0.347 (inactive); in assay [6], -0.609 (inactive); in assay [7], 0.789 (inactive). Moreover, the results for the z-score in assay [8] and in assay [9] were -0.702 (inactive) and -0.747, respectively. Also, the figures for the composite z-score in assay [4] and in assay [10] were 0.187 (inactive) and -0.0651, respectively.

In the case of `CO[C@H]([C@@H](C)[C@H](OC)c1ccccc1)[C@H](C)[C@@H](OC)[C@H](C)C(C)=O`, the z-score was 0.0132 in [1]; -1.22 (inactive) in [2]; 0.367 (inactive) in assay [3]; -0.373 (inactive) in assay [5]; 0.135 (inactive) in [6]; -0.0566 (inactive) in assay [7]. In addition, the z-score was -0.59 (inactive) in [8] and -0.0764 in assay [9]. The composite z-score in assay [4] is 0.758 (inactive); in assay [10], -0.21.

Take `CC(C)[Si]1(C(C)C)O[C@@H](c2ccccc2)c2cc(C3CC3)nc(-c3ccccc3)c21`: the z-score in assay [1] is 0.972; in assay [2], 0.0055 (inactive); in [3] it was 0.656 (inactive); in assay [5] it was 0.632 (inactive); in [6], -0.403 (inactive); in assay [7] it was -0.281 (inactive). Moreover, the figures for the z-score in [8] and in [9] were -0.785 (inactive) and 0.21, respectively. Further, the composite z-score in assay [4] is 0.45 (inactive); in [10] it was 0.0785.
